In PubChem BioAssay AID504834 (National Center for Advancing Translational Sciences (NCATS), 2011):
The whole screen tested about 320,000 compounds, of which about 22,000 (6.9%) were called active. Another 27% or so got no clear call; they are omitted. Many of the other results were omitted from the sample, so actives are more common in it than they were. A number with no mark means an inactive call. The call rests on the fitted dose curve; in most records, active means well fitted inhibition curve with a large enough effect; inconclusive means small, poorly fitted or top-dose-only effect, or another doubt; inactive means no such curve, though single readings can be large or run the other way.
On the % scale 0 is the no-effect control and ±100 the full control effect; potency means the concentration at half of the fitted maximal effect.

Assay: Primary qHTS for delayed death inhibitors of the malarial parasite plastid, 96 hour incubation
Settings: P. falciparum luciferase reporter growth; series mostly up to 28.7 µM; activity change, negative = inhibition: at the top concentration
Method in brief: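 Two-generation exposure (96 h) targets delayed-death phenotype. Reporter parasites carrying integrated firefly luciferase, in red cells at 2% hematocrit and 0.05% parasitemia final, kept at 37 C, 5% CO2; luminescence loss indicates inhibition.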
With `COc1ccc(NC(=O)c2cnc(NS(=O)(=O)c3ccccc3)nc2)cc1` the “activity change, negative = inhibition” value was 82.4%.
For `Cc1ccc(C(=O)NC2CCN(C(=O)Nc3ccccc3Cl)CC2)cc1`, the “activity change, negative = inhibition” value was 31.5%.
With `COc1ccc(NC(=O)CS(=O)(=O)c2ccccc2)cc1` the “activity change, negative = inhibition” value was 0.182%.
With `CCOc1c(OC)cc(C2C(C#N)=C(N)Oc3n[nH]c(-c4ccncc4)c32)cc1OC` (configuration not stated) the “activity change, negative = inhibition” value was 16.2%.
With `C=C1c2c(Cl)ccc(O)c2C(O)=C2C(=O)[C@]3(O)C(O)=C(C(N)=O)C(=O)[C@@H](N(C)C)[C@@H]3[C@@H](O)C12` (some centres not stated) the Potency was 738 nM (active).
In the case of `COc1ccc(CNC(=O)COc2ccccc2C(=O)c2cnn(-c3ccccc3)c2)cc1OC`, the “activity change, negative = inhibition” value is reported as -44.8%.
In the case of `Cc1ccc(C)c(SCc2nc3sc(C(=O)O)c(C)c3c(=O)[nH]2)c1`, the “activity change, negative = inhibition” value is reported as 15.7%.
In the case of `CN(C)[C@@H]1C(=O)C(C(N)=O)=C(O)[C@@]2(O)C(=O)C3=C(O)c4c(O)ccc(Cl)c4[C@@H](O)[C@H]3C[C@@H]12`, the Potency is reported as 370 nM (active).
In the case of `CC(NCC(=O)Nc1cc(Cl)cc(Cl)c1)c1ccccc1` (configuration not stated), the “activity change, negative = inhibition” value is reported as -15.4%.
With `CC1(c2ccc(Cl)cc2)NC(=O)N(CC(=O)c2ccc3c(c2)OCO3)C1=O` (configuration not stated) the “activity change, negative = inhibition” value was 43.1%.
In the case of `CCOC(=O)C1=NN(c2ccc(Cl)cc2)/C(=C/C2=NCCc3cc(OC)c(OC)cc32)S1`, the Potency is reported as 4150 nM (active).
For `CCOC(=O)C1=C(N)N2C(=O)C(C)SC2=C(C(=O)OCC)C1c1cc(OC)c(OC)c(OC)c1` (configuration not stated), the “activity change, negative = inhibition” value was -1.9%.
With `O=C(COC(=O)c1ccc(Cl)nc1)NCc1cccs1` the Potency was 2330 nM (active).
With `Cc1ccccc1C(=O)N1CCC(C(=O)Oc2ccc(C#N)cc2)CC1` the “activity change, negative = inhibition” value was 83.9%.
With `COc1cccc(N2C(=O)CC(N3CCN(S(=O)(=O)c4ccccc4)CC3)C2=O)c1` (configuration not stated) the “activity change, negative = inhibition” value was -19.2%.
With `COc1ccc(S(=O)(=O)N2CCN(C(=O)N(C)C)C2C)cc1` (configuration not stated) the “activity change, negative = inhibition” value was 27.7%.
For `CC(C)CCN1CCN=C1N(C)C`, the “activity change, negative = inhibition” value was 0%.
In the case of `COc1ccc(C2CC(c3ccccc3)=NN2C(=O)c2ccc(Cl)c([N+](=O)[O-])c2)cc1` (configuration not stated), the “activity change, negative = inhibition” value is reported as -9.04%.
With `CCOC(=O)c1csc(NC(=O)c2ccc(S(=O)(=O)N3CCCC3)cc2)n1` the “activity change, negative = inhibition” value was 5.07%.
With `Cc1ccc2[nH]c(=O)c(CC(=O)O)c(-c3ccccc3)c2c1` the “activity change, negative = inhibition” value was 0.826%.
For `O=S(=O)(NCCc1ccc(F)cc1)c1cccc2cccnc12`, the “activity change, negative = inhibition” value was -11.3%.
In the case of `O=C(c1ccco1)N1CCN(C(=O)c2ccc(COc3ccc(F)cc3)o2)CC1`, the “activity change, negative = inhibition” value is reported as -1.91%.
For `CC(CCc1ccccc1)NC(=O)COC(=O)c1ccc(F)cc1` (configuration not stated), the “activity change, negative = inhibition” value was -9.38%.
In the case of `COc1ccc(-c2cc(C(F)(F)F)nc(NCc3cccnc3)n2)cc1`, the Potency is reported as 13100 nM (active).
For `CCN(c1ccccc1)S(=O)(=O)c1cc2c(cc1C)n(C)c(=O)c(=O)n2C`, the “activity change, negative = inhibition” value was 7.83%.
With `CC1(c2ccc3ccccc3c2)NC(=O)NC1=O` (configuration not stated) the “activity change, negative = inhibition” value was 15.2%.
In the case of `Cn1c(N)c(C(=O)COC(=O)c2cnc(Cl)c(Cl)c2)c(=O)n(C)c1=O`, the “activity change, negative = inhibition” value is reported as 7.7%.
